# Data reported in ChEMBL document CHEMBL1157539, “Thousands of chemical starting points for antimalarial lead identification” (Nature, 2010).
# How the values were obtained:
# Assay type in all cases: functional
# [1] = tested on: Plasmodium falciparum; test: GSK_TCMDC: Inhibition of Plasmodium falciparum 3D7 in whole red blood cells, using parasite LDH activity as an index of growth. Test compounds present at 2uM
# [2] = tested on: Plasmodium falciparum; test: GSK_TCMDC: Inhibition of Plasmodium falciparum Dd2 in whole red blood cells, using parasite LDH activity as an index of growth. Test compounds present at 2uM
# [3] = tested on: HepG2; test: GSK_TCMDC: Percent inhibition of human HepG2 cell line. Test compounds present at 10uM.
Compound,Inhibition [1] [%],Inhibition [2] [%],Inhibition [3] [%]
CCCCCC(=O)N1CCOC(CCN2CCC(c3ccccc3)CC2)(c2ccc(Cl)c(Cl)c2)C1 (centres undefined),89,51,17
CC(O)C1CCCCN1C(=O)c1ccc(-c2ccc(-c3nc4ccccc4[nH]3)s2)cc1 (centres undefined),100,98,33
O=C(Nc1cccc(F)c1)N[C@H]1CCN(CCCCCNC(=O)C2CC2c2ccc(Cl)c(Cl)c2)C1 (some centres undefined),90,1,41
Cc1cccc2nc(-c3cccc(-c4cccc(CN5CCN(c6ccc(C#N)cn6)CC5)c4)c3)[nH]c12.O=C(O)C(F)(F)F,94,34,11
CCCC(=O)Nc1ccc(OCCCN(Cc2cccc(C(F)(F)F)c2)c2ccc(C#N)c(C(F)(F)F)c2)cc1,90,89,0
CC(C)CCN1CCC(Oc2ccc(NC(=O)c3ccsc3)cc2Cl)CC1.O=C(O)C(F)(F)F,89,81,19
CC(C)Oc1cc2c(cc1NS(=O)(=O)c1ccc(-c3cccs3)cc1)CCN(C)CC2.Cl,88,9,9
O=C(Nc1ccc(OC(F)(F)F)cc1)Nc1ccc([N+](=O)[O-])cc1,100,100,41
COc1ccc2nccc(NCC3(O)CCN(CC(O)c4ccc5c(c4)NC(=O)CS5)CC3)c2n1.Cl (centres undefined),100,3,3
COc1ccc(S(=O)(=O)Nc2cc(Br)cc3c2OCCC3)cc1N1CCN(C(=O)C(Cl)(Cl)Cl)CC1,90,51,4
Fc1ccc2[nH]c(-c3ccc(-c4ccc(CNCc5cnn(-c6ccccc6)n5)cc4)cc3)nc2c1.O=C(O)C(F)(F)F,98,47,41
CN(C)CCNc1cc(-c2cccnc2)nc(-c2ccncc2)n1,100,98,33
O=C(Nc1ccc(Cl)c(Cl)c1)Nc1ccc2nccc(N3CCN(Cc4ccccc4)CC3)c2c1,100,100,31
CNCc1cccc2nc(-c3ccc(Cc4cc(Cl)ccc4OCC(C)C)o3)[nH]c12.Cl,97,23,20
Cc1ccc(-c2nnc3c4ccccc4c(C)nn23)cc1S(=O)(=O)N1CCN(CCO)CC1,85,62,16
Cc1ccc(C(C)C)c(Oc2cnc(NC(CO)c3ccccc3)nc2N)c1 (centres undefined),95,0,27
Cc1cc(N[C@@H](Cc2ccccc2)C(=O)NCc2cccc(F)c2)nc(Nc2ccccc2)n1.O=C(O)C(F)(F)F,100,92,20
CC(C)NCc1cccc(-c2cccc(NC(=O)c3ccc(C#N)cc3)c2)c1.O=C(O)C(F)(F)F,97,20,18
Cc1cc2c(/C=C/C(=O)NC3CCC(CCN4CCc5ccc(C#N)cc5CC4)CC3)cccc2[nH]1.Cl (centres undefined),95,39,16
O=C(Nc1cc(F)c(F)c(-c2cccnc2)c1)N1CCc2cc(Cl)c(Cl)cc21,94,9,0
Cc1cc(NC(=O)Nc2ccc3nccc(N4CCN(C)CC4)c3c2)ccc1Br,100,100,31
COc1ccccc1N1CCN(C(C(=O)NCc2ccc(C)cc2)c2ccc(C)cc2)CC1 (centres undefined),92,79,12
CC(=O)NCCCCC1NC2(C(=O)N(Cc3ccc(C(C)(C)C)cc3)c3ccccc32)C2C(=O)N(C3CCCCC3)C(=O)C12 (centres undefined),91,71,0
Cl.N=c1n(Cc2ccccc2)c2ccccc2n1CC(O)c1ccc(Cl)c(Cl)c1 (centres undefined),95,98,40
Cc1cc2nc(N/C(N)=N/C(=O)NC3CCCCC3)nc(C)c2cc1C,94,98,20
Br.O=C(CNc1ccncc1)c1c[nH]c2ccccc12,90,62,31
CC(C)CNCc1cccc(-c2ccc(CNC3CCN(Cc4ccccc4)CC3)cc2)c1.O=C(O)C(F)(F)F,100,99,44
COc1ccc(NC(=O)/C=C/c2ccccc2Cl)cc1OCCN1CCC(N2CCCCC2)CC1,100,49,3
